NTR1 ag: agonists of human neurotensin receptor NTR1; P30989; NTR1-U2OS beta-arrestin-GFP spot imaging, agonist mode; activation, % at 20 µM; 0.17% of 330,000 active; AID 493036;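 active = activation at or above 40% of the spot to cytoplasm intensity ratio, with at least 20 cells analyzed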
Target sequence (P30989 whole entry, looked up): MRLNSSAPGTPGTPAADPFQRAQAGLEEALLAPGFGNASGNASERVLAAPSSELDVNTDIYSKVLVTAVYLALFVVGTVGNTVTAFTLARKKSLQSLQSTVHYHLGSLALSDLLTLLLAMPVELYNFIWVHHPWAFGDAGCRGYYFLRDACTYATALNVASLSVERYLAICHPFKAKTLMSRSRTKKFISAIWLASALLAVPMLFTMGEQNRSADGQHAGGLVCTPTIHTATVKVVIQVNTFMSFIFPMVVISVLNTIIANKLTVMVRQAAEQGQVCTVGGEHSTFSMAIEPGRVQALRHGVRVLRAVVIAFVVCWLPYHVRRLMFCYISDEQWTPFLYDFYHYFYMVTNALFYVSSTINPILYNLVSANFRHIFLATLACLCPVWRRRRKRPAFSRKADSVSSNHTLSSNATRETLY
MIN6 prolif: inducers of beta-cell replication in MIN6 cells; MIN6 cells proliferation, ATPlite luminescence, 48 h; cells starved in 0.2% serum; 100% = growth in 10% serum; proliferation, % at 10 µM; 0.29% of 330,000 active; AID 2380;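 active = compounds whose signal lies at least 3.5 SD above the mean of all wells on their plate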
Platelet DG rel: platelet dense granule release activity. human platelet-rich plasma, SFLLRN dense granule ATP release, luminescence. inhibition, %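 (compounds screened at 7.5 µM in platelet-rich plasma)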. 0.22% of 300,000 active;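 active = mean replicate score, as percent of positive control, at or above 50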
GRK2 inh: inhibitors of human GRK2 displacing RNA aptamer | inhibition of aptamer binding, % at 10 µM | bead flow cytometry, FAM-aptamer displacement from GRK2 | P25098 | 0.59% of 330,000 active;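 active = inhibition of aptamer binding above 40%, roughly 3 SD of noise, on plates passing a quality check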;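 also: median bead fluorescence of bound FAM aptamer so fluorescent compounds give negative values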
GRK2 CP1: confirmation of human GRK2 inhibitors displacing RNA aptamer; AID 504451; aptamer displacement, % at 10 µM; 4% of 2,000 active; shares compounds with GRK2 inh; bead-bound GRK2, FAM-aptamer displacement, flow cytometry;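 active = aptamer displacement above 40%, near three times the noise of non-fluorescent compounds, on plates passing quality checks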;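 also: negative values mostly reflect intrinsic compound fluorescence rather than true enhancement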
FAM quench CP1: quenches fluorescent RNA aptamer, GRK2 hit artifact | shares compounds with GRK2 inh | Carboxyfluorescein RNA aptamer on beads, flow cytometry quenching; stronger effect = lower value | fluorescence response (% of DMSO), % at 10 µM | 2,000 tested, under 10 active | AID 504580;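 active = compounds that quench the bead-bound fluorescent RNA probe, cutting fluorescence to under half of the solvent control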;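 also: counterscreen run without GRK2 so only probe quenching by compound is measured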
GRK2 CP2: confirmation of human GRK2 inhibitors binding RNA aptamer site; shares compounds with GRK2 inh; bead-bound GRK2, FAM-aptamer displacement, flow cytometry; inhibition of aptamer binding, % at 10 µM; 360 tested, under 10 active;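 active = inhibition of aptamer binding above 40%, about triple the noise seen with nonglowing compounds, on plates passing quality control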;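 also: negative values mostly come from compounds that fluoresce themselves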
FAM quench CP2: aptamer fluorescence quenching in GRK2 counter-screen. carboxyfluorescein RNA aptamer beads, flow cytometry quenching; stronger effect = lower value. shares compounds with GRK2 inh. fluorescence response vs DMSO, % at 10 µM. 360 tested, under 10 active;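 active = response vs DMSO under 50%, meaning signal dropped by over half, treated as fluorescence quencher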;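 also: labelled aptamer on streptavidin beads without GRK2 as a quench counter-screen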
Large screens that a line does not name were inactive (follow-up assays come after a bar, where shown). Hits are enriched below; roughly 1.2% of the tested compounds scored in any of these assays.

CC(CCN1C(Nc2ccccc2)=NC[C@@H]1Cc1ccccc1)c1ccccc1 (some centres not stated)	none
COc1cccc(Cn2c(=S)[nH]c3ccc(N4CCOCC4)cc3c2=O)c1	GRK2 inh 43.0 | GRK2 CP1 inactive | FAM quench CP1 inactive
CCc1cc(C(=O)N2CCCC(CO)(Cc3ccc(F)cc3)C2)n(C)n1 (configuration not stated)	none
Cc1cc(CSc2nc(C)cc(=O)[nH]2)c2ncccc2c1	none
Cc1ccc(N2C(=O)[C@@H]3C(c4ccc(F)cc4)=NO[C@@H]3C2=O)cc1	none | GRK2 CP2 inactive | FAM quench CP2 inactive
Cc1ccc(/C=C/C(=O)NCCc2c[nH]c3ccccc23)o1	GRK2 inh 94 | GRK2 CP1 inactive | FAM quench CP1 inactive
CC1=C(C(=O)OCc2ccccc2)C(c2cccc(F)c2)NC(=O)N1 (configuration not stated)	GRK2 inh 51 | GRK2 CP1 inactive | FAM quench CP1 inactive
Cc1c(CC(=O)N[C@H](C(=O)O)C(C)C)c(=O)oc2cc3c(cc12)CCC(C)(C)O3	none
COc1ccccc1N1CCN(/N=C(\C)c2ccccc2O)CC1	GRK2 inh 55 | GRK2 CP1 inactive | FAM quench CP1 inactive
CC(C)(C)C1CCc2c(C(=O)NNC(=O)CCCC(=O)O)csc2C1 (configuration not stated)	GRK2 inh 97 | GRK2 CP1 inactive | FAM quench CP1 inactive
c1ccc(C[C@H]2CN=C(Nc3ccccc3)N2CCC2CCCC2)cc1	GRK2 inh 68 (no result: Platelet DG rel) | GRK2 CP1 inactive | FAM quench CP1 inactive
O=c1c2cc(N3CCOCC3)ccc2[nH]c(=S)n1Cc1cccc(Cl)c1	none
Cc1ccc(C)c(N2CCN(C(=S)NC3CCCCC3)CC2)c1	none
Cc1ccc(NC(=O)c2ccc3c(c2)C(=O)N(c2ccccc2C)C3=O)nc1	none (no result: Platelet DG rel)
O=C(Cn1nc(C(=O)O)c2ccccc2c1=O)Nc1cccc(S(=O)(=O)N2CCCCCC2)c1	none (no result: Platelet DG rel)
O=C(NCc1ccccc1)c1cccc(COc2ccccc2Cl)c1	none | GRK2 CP1 inactive | FAM quench CP1 inactive
CSc1ccc(NC(=O)NCCCN2CCN(c3ccccc3F)CC2)cc1	none
Cc1cc(NC(=O)CSc2cc(C)c3ccccc3n2)no1	none (no result: Platelet DG rel)
COc1ccc2[nH]c(C(=O)N3CCN(Cc4ccccc4)CC3)cc2c1OC	none
Cc1ccc(NC(=O)c2noc3c2CCCCC3)cc1C	GRK2 inh 100.0 | GRK2 CP1 inactive | FAM quench CP1 inactive
O=C(c1ccco1)N1CCN(c2ncnc3scc(-c4ccccc4)c23)CC1	none
O=C(CCNS(=O)(=O)c1ccc(Cl)cc1)N1CCCC1	none
CS(=O)(=O)N(Cc1ccccc1)c1ccc(C(=O)Nc2ccccc2C(=O)O)cc1	GRK2 inh 51 | GRK2 CP1 inactive | FAM quench CP1 inactive
O=C(c1ccccc1Br)N1CCN(c2ccc([N+](=O)[O-])c(N3CCOCC3)c2)CC1	none
CCOC(=O)C1CCN(CC(=O)Nc2c(C(=O)OC)[nH]c3cccc(C)c23)CC1	GRK2 inh 54 | GRK2 CP1 inactive | FAM quench CP1 inactive
COc1ccc(C(O)P(=O)(OCC(C)C)c2ccc(N(C)C)cc2)c(OC)c1 (configuration not stated)	none
CCN(CC)C(=O)c1ccccc1NS(=O)(=O)c1ccc(OC)c(C(=O)N2CCOCC2)c1	GRK2 inh 61 | GRK2 CP1 inactive | FAM quench CP1 inactive
COc1ccccc1NS(=O)(=O)c1cccc(C(=O)OCC(=O)NC2CC2)c1	GRK2 inh 59.0 | GRK2 CP1 inactive | FAM quench CP1 inactive
CCNc1ccc(S(=O)(=O)N(C)C)cc1[N+](=O)[O-]	GRK2 inh 66 | GRK2 CP1 inactive | FAM quench CP1 inactive
C[C@@H]1[C@H](O)C[C@@]23COC(=O)C2=CCCC3[C@@]1(C)CCC1COC(=O)C1 (some centres not stated)	none (no result: Platelet DG rel)
Cc1ccc(S(=O)(=O)NCCCNS(=O)(=O)c2ccccc2Br)cc1	none (no result: MIN6 prolif, Platelet DG rel)
COC(=O)c1ccc(OC(=O)CCc2cc(OC)c(OC)c(OC)c2)cc1	none
OCCN1CCN(c2nc(-c3ccccc3O)nc3ccccc23)CC1	none
CC(C)C[C@H](NC(=O)N1CCn2c1nc1ccccc12)C(=O)N[C@H](Cc1ccccc1)C(=O)O	none
O=C(CSc1nnc(CNC(=O)c2cccs2)o1)Nc1cccc(F)c1	none
Cc1ccc(/C=C/C(=O)NCc2ccco2)o1	none
C#CCOCCOCCOCCNc1nc(N2CCN(C(=O)[C@H](Cc3cc4ccccc4[nH]3)n3cc([C@@H](N)CC(C)C)nn3)CC2)nc(N2CCN(C(=O)[C@H](Cc3cc4ccccc4[nH]3)n3cc([C@@H](N)CC(C)C)nn3)CC2)n1	GRK2 inh 70.0 | GRK2 CP1 inactive | FAM quench CP1 inactive
CCc1ccc(/C(C)=N/NC(=O)CNC(=O)/C=C/c2ccco2)cc1	GRK2 inh 42.0 | GRK2 CP1 inactive | FAM quench CP1 inactive
CC(C)N(CCn1c(SCC(=O)Nc2cccnc2Cl)nc2ccccc2c1=O)C(C)C	GRK2 inh 42 (no result: Platelet DG rel) | GRK2 CP2 inactive | FAM quench CP2 inactive
O=C(/C=C/Nc1ccc(Cc2ccc(N/C=C/C(=O)C(F)(F)F)cc2)cc1)C(F)(F)F	none
O=C(NCCCN1CCN(c2ccccc2F)CC1)Nc1ccc(F)cc1	none | GRK2 CP1 inactive | FAM quench CP1 inactive
O=C1C=C(NCc2ccco2)CC(c2ccc(Cl)cc2)C1 (configuration not stated)	GRK2 inh 86 | GRK2 CP1 inactive | FAM quench CP1 inactive
O=S(=O)(NCC1CCCN(Cc2ccccc2O)C1)c1cccc2cccnc12 (configuration not stated)	none
COc1ccc(-c2cc(C(=O)NN)[nH]n2)cc1	none
O=C(CCN1C(=O)/C(=C/c2ccccc2Cl)SC1=S)NC1CCCC1	none
COc1cc(/C(C)=N/N2CCN(c3ccccc3OC)CC2)ccc1O	none (no result: Platelet DG rel)
CCN1CCN(C(=O)C(C)Oc2ccc(S(=O)(=O)N3CCCC3)cc2C(N)=O)CC1 (configuration not stated)	none (no result: Platelet DG rel)
Cc1ccc(CCSCC(=O)O)cn1	GRK2 inh 74 | GRK2 CP1 inactive | FAM quench CP1 inactive
COc1ccccc1NC(=O)CCC(=O)OCc1ccc(Br)cc1	none
COc1c(O)ccc(/C=N\NC(=O)c2ccc3c(c2)OCO3)c1[N+](=O)[O-]	none
CCc1ccc(/C([O-])=C(/C(=S)NCCN2CCOCC2)[n+]2ccccc2)cc1	GRK2 inh 72.0 | GRK2 CP1 inactive | FAM quench CP1 inactive
